The assay deals with THRa homodimer (NR concentration 90 nM). The assay is described as follows: PBM binding z-score (relative to random genomic background probes); higher = stronger binding; sequences stand for … in GC…GCGATTGACAGCGTAGAATGAAGG
In a few lines:
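Antibodies against each partner of ligand-free nuclear receptor dimers (one per run) detected binding on custom Agilent 4×180K protein-binding microarrays after 1 h incubation. The double-stranded probes had 34-nt variable regions carrying direct-repeat seeds, single-nucleotide variants, half-site ablations and random human genomic background sequences. Binding z-scores, from regression-normalized fluorescence, use the random background probes as reference.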
With GATACAGGGTCAGGTAGAGGCCAGAGTATGGAAA, the PBM binding z-score turned out to be 0.846.
The figure for TTACCAAGGTGAGCTGAGGTCCTTGATCCAACTC is 0.733.
As to AGAACGAGGGCAATGAGTTGAGAGCACGGGTGGC, the PBM binding z-score is -0.211.
The result for ATCGATAGGTCGTGAGGTGAGTATACAGAAAGGC reads 1.33; that for GATACAGGGTCAAGGCAAGAGTACGCGTATTGAT, 1.16; that for TCTAGTTGGTCACGCAGGTCACACACGACGGGTA, 1.81.
The figure for CTCGAAAGGTCGTGCTCAGGTGACTATACCAAAC is 1.69; for CATACTGGGCCAAAGGTCATTGATTCCAATGCTC it is 1.03.
TCGAGTAGGTTACCAATAGGGCATTCAGCTTTCT showed a PBM binding z-score of -0.961.
In the case of CGTCCAAGGTCAAGGTCAGTGATAGAGACTCGAA, the PBM binding z-score worked out at 3.93.
Turning to ATATGTAGGATACATCCGGGTCATTCAGGCTATG, the PBM binding z-score was found to be 1.95.
The figure for TCTAGTTGGTCAAGGAGGTCACACACGACGGGTA is 2.15.
GCATATACGTAATACAAGGTGAAAGTCCGATTGT registered a PBM binding z-score of 1.16.
The figure for ACTAGTTGGACAGCTGAGGTCACACACAATTCGG is 4.93.
Sequence CCTAGTTGGTCAAGGTCACACGCGCTATAGGTAC showed a PBM binding z-score of 4.19.
The figure for ATATGTAGGTTACGGGTCATTCAGGTTGGTTCGC is 1.49; for ATCGAAAGCTCGTGAGGTGAGTATACAGAAAGGC it is 0.723.
CCTATTAGTTGACCATCAGGGCAACCGAAGCTCG displayed a PBM binding z-score of 0.957.
The result for TCGAGTAGGTGAGTCGGGGCATTCAGCCAACATA reads -0.305; that for ACTAGTTGGTCAGCTGAGCTCACACACAATTCGG, -0.346; that for TCTTGTAGATCAAAGGGTAAGAAAGCCGAAGCCT, -0.878.
Take TATACAGGGTCAAAGGCCAGAATACGAATGTCGA: the PBM binding z-score was determined as 0.697.
For TCTCGGAGGACATGAAGGTCAGAGCTTTCCAGAG, the PBM binding z-score was 0.338.
With TTACCAAGGTGAAGGTCGTTGAGCCCTCTGTAGA, the PBM binding z-score is 0.652.
TCTGCTAGGTCAGTTGGTCAGCTATCGAGCTGCC gave a PBM binding z-score of 0.162.
For ACTAGCAGGCGAAGGGTCACTCAAGATTAGTCCG, the PBM binding z-score is -0.224.
The figure for ATATGTAGGCTATCGGGTCATTCAGTTTGCGCAT is 1.79; for ATATGTACGTTACATCCGGGTCATTCAGGCTATG it is 2.93; for CCTGCTAGGTCAATGGTCAGCGAAAGCAGCTCGC it is 0.558.
With TCTTGGAGATCAACAGGAGGTTAAGAAAGATCGA, the PBM binding z-score is -0.452.
For TCTTGTAGATCAACAGGAAGTTAAGAAAGATCGA, the PBM binding z-score was -1.05.
With TAGCCTAGGTCATGGACCAGTATACCACGCGAAC, the PBM binding z-score turned out to be 1.13.
The result for TCTCGGAGGACACGAAAGGTCCGAGCTCGACATC reads 0.526; that for TCTTGTAGATGAACAGGAGGTTAAGAAAGATCGA, -0.383; that for CCTAGTTGGTCAGAAGGTCACACACCGGATATGA, 1.59.
As for CCTTACGGGACACTGACAGGTTATAGCATTTGGA, the PBM binding z-score is 0.0512.
The figure for GATTCAGGGTCAAGGCCAGAGTACGCGTATTGAT is 2; for TTGCCTAGGTCAGATCGGGCCAGTATACGCTATA it is -0.108.
The figure for TTACCAAGGTGAGCTGAGGTCGTTGACCCAACTC is 2.16.

Values taken from the supplement of paper PMC6555819.
